High-throughput results (PubChem)
hcDAF12 agonist: H. contortus DAF-12 activation, primary screen; HEK293 hcDAF-12 lit1-tk-luc reporter, luminescence; 0% DMSO, 100% Δ7-dafachronic acid; activation, % at 6.8 µM; 1.4% of 370,000 active;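 active = activation above the mean of all tested compounds plus 3 SD, cut at about 5.5% in these data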
hgDAF12 agonist: hgDAF-12 agonism, primary luciferase screen. activation, % at 6.8 µM. 1.8% of 370,000 active. HEK293 GAL4-hgDAF12 UAS-luciferase reporter, agonist luminescence; normalized to butyrate control;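 active = activation above a cutoff set at the mean of all screened compounds plus 3 SD, cut at about 10% in these data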
ssDAF12 agonist: activators of S. stercoralis DAF-12 nuclear receptor. AID 652126. HEK293 ssDAF-12/GRIP1 lit1-tk-luc reporter, luminescence; % of 3 µM dafachronic acid response. activation, % at 6.8 µM. 1% of 370,000 active;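 active = activation above the mean over all tested compounds plus 3 SD, cut at about 0.9% in these data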
DAX1 inh-1: inhibitors of DAX1 repression of SF-1 activated StAR promoter; 1.1% of 370,000 active; HEK293T StAR-luciferase reporter, SF-1/DAX-1 repression relief; inhibition, % at 6.8 µM;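 active = inhibition above the mean over all tested compounds plus 3 SD, cut at about 3.6% in these data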;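 note: higher inhibition means more luminescence from relief of DAX-1 repression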
SMARCA2 activ: activators of SMARCA2 function | MG213 cells, MMTV-luciferase reporter, dexamethasone, overnight | activation, % at 9.1 µM | 1% of 370,000 active | AID 652017; in the data active = activation above about 7.8%
DAX1 inh-2: NR0B1 (DAX1) inhibition | 0.99% of 340,000 active | AID 504766 | HEK293 Gal4-DAX1 luciferase reporter, luminescence | inhibition, % at 6.75 µM;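 active = inhibition above the mean over all tested compounds plus 3 SD, cut at about 4.2% in these data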;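 note: inhibition shows as a rise in luminescence from relieved DAX1 repression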
Target sequence (P51843 207-470 limits assumed): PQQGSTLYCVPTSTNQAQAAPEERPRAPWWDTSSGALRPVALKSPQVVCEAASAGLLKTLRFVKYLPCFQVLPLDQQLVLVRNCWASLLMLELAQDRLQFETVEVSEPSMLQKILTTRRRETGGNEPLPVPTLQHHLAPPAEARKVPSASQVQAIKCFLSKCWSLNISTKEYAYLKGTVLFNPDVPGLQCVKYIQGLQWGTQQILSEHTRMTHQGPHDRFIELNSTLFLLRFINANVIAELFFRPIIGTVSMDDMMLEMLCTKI
A number is an active result; n = inactive; x = no result given. Hits are enriched below; roughly 4.8% of the tested compounds scored in any of these assays.

SMILES	hcDAF12 agonist	hgDAF12 agonist	ssDAF12 agonist	DAX1 inh-1	SMARCA2 activ	DAX1 inh-2
COc1ccc(CN2CN3CCc4ccccc4C3CS2(=O)=O)cc1 (stereo unspecified)	n	n	n	n	n	x
N/C(=N/OC(=O)c1ccccc1Cl)c1nonc1N	n	11.7	n	n	n	n
C/C=C/c1ccc(OCC(=O)Nc2ccc(C(N)=O)cc2)c(OC)c1	n	n	1.1	n	n	n
O=C(OCc1cn(Cc2ccc(F)cc2F)nn1)N1CCOCC1	n	n	n	n	n	x
O=C(NCC(=O)N1CCOCC1)c1ccc(Br)o1	n	n	n	3.7	n	n
COc1ccc(CCn2cnn3c(=O)c4ccccc4nc3c2=O)cc1OC	n	n	n	n	n	x
N#CC1(NC(=O)CSc2nc3ccccc3o2)CCCCC1	n	n	n	n	n	4.9
CC(Sc1nc2ccccc2s1)C(=O)N1CCOCC1 (stereo unspecified)	n	n	1.2	n	n	n
Fc1ccc(CSc2nncn2NCc2ccccc2)cc1	n	n	n	n	n	6.9
CCN(Cc1nc2ccccc2n1C)c1ccccc1	n	n	2.1	n	n	n
Clc1ccc(-c2csc(N/N=C/c3ccco3)n2)cc1	n	n	n	n	n	6.2
O=C(Nc1ccc(Cl)cc1C(=O)Nc1ccccn1)c1ccco1	n	n	n	n	n	n
CCCCNC(=O)C[C@H]1C[C@@]2(C(=O)OC)C(=C[C@H](C3CCCC3)O[C@@H]2C)N(CCc2ccc(OC)c(OC)c2)C1=O	n	n	n	n	n	x
C=C1C(=O)[C@]23C[C@H]1CC[C@H]2[C@]1(C)[C@@H](OC(C)=O)CC[C@@](C)(C(=O)O)[C@H]1C[C@@H]3OC(C)=O	n	n	n	n	7.9	x
Cc1cccn2cc(CSc3ccccc3N)nc12	n	12	n	4.0	n	n
Cc1ccc(C(=O)NCCc2c[nH]c3ccccc23)s1	n	n	1.3	n	n	n
C[C@H](CO)N1C[C@H](C)[C@@H](CN(C)C(=O)NC2CCCCC2)OCc2cn(nn2)CCCC1=O	n	n	n	n	n	x
Cc1ccc(C(=O)OCn2ncc(Cl)c(Cl)c2=O)cc1	n	n	n	n	n	n
CCN1CCN(S(=O)(=O)c2ccc(C(=O)Nc3sc4c(c3C(N)=O)CCN(CC)C4)cc2)CC1	n	n	n	n	n	n
Nc1c(Br)cc2c([nH]c(=O)c3ccccc32)c1Br	6.3	n	2.4	n	n	n
COc1ccc(-n2nc(C(=O)NCC(=O)N3CCCC3)c3ccccc3c2=O)cc1	n	n	n	n	n	5.2
N#Cc1c(-c2ccccc2)cc2nc3ccccc3n2c1N	n	n	n	n	n	4.3
CN(C)c1ccc(/C=C/c2cccc[n+]2[O-])cc1	6.3	n	n	n	n	x
COC(=O)C1CN(CC(C)C)CCS(=O)(=O)N1Cc1ccc(Cl)cc1 (stereo unspecified)	n	n	n	n	n	x
CN(Cc1ccccc1)C(=O)OCc1cn(Cc2cccc(F)c2F)nn1	n	n	n	n	n	x
SMILES	hcDAF12 agonist	hgDAF12 agonist	ssDAF12 agonist	DAX1 inh-1	SMARCA2 activ	DAX1 inh-2
O=C(NCCc1nc2ccccc2n1CCOc1ccc2cccnc2c1)C1CCCCC1	n	n	n	x	x	x
O=S1(=O)CC2c3ccc(F)cc3CN2CN1C1CCCC1 (stereo unspecified)	n	n	1.0	n	n	x
COc1cccc(-c2cc(NC=O)c3ncc(-c4ccc(C(C)=O)cc4)n3c2)c1	n	10.8	n	n	n	x
CCC(C)N(C(=O)CSc1nnc(-c2cccnc2)n1C1CCCCC1)C(C)CC (stereo unspecified)	n	n	n	n	n	x
O=C(NN=C1CCCC1)c1ccccc1O	n	11	n	n	n	n
CC(=O)Nc1cc(NC(C)=O)c(N=Nc2ccccc2)cc1C	n	n	n	n	n	4.7
Cc1cc(C)n2nc(SCc3nc4ccccc4[nH]3)nc2n1	n	n	n	n	n	4.5
COc1ccc(/C=C2\CC3(OC(=O)c4ccco4)CCCN2C3)cc1 (stereo unspecified)	n	n	n	n	n	x
O=C(CSc1nnc(Cc2ccsc2)o1)c1ccccc1	n	n	n	n	7.8	x
COc1ccc(-c2cc(C(=O)Nc3ccc(C)c(C)c3)no2)cc1	n	n	n	n	n	n
CC(C)CNC(=O)C1CSCCS(=O)(=O)N1Cc1ccc(F)cc1 (stereo unspecified)	n	n	n	n	n	x
CC1=CC2=NC(=O)/C(=C\c3cccn3CCOc3ccccc3C)C(=N)N2O1	n	n	n	n	n	n
O=C(Nc1ccccc1)OC1CC2CC1C1CCCC21 (stereo unspecified)	n	12	n	n	n	n
CCN(CC)C(=O)CC[C@H]1CC[C@]2(CCCN(Cc3ccccc3)C2)O1	n	n	n	n	n	x
C=CCN1C(=O)c2n[nH]c(COC)c2C1c1ccc(F)cc1 (stereo unspecified)	n	n	n	n	n	x
O=C(CSCc1ccc(C(=O)O)cc1)Nc1ccccc1	n	n	n	n	n	5.1
c1ccc(-c2nnc(-c3ccccc3)o2)cc1	5.9	12	1.2	n	n	4.6
O=C(C[n+]1cccc2ccccc21)c1ccc([N+](=O)[O-])cc1	n	n	1.3	n	n	n
COc1ccccc1-c1cc(-c2cc(Cl)ccc2O)n[nH]1	n	n	n	n	n	n
Cc1ccc(/C=N/N2CCN(c3ccccn3)CC2)o1	n	n	n	n	n	4.7
O=C(O)Cn1c2c(c3ccccc31)CSc1ccc(Cl)cc1-2	7.5	n	n	n	n	n
CC(NC(=O)CCC(=O)c1cccs1)c1ccccc1 (stereo unspecified)	n	n	n	n	n	n
O=C(N/N=C/c1ccccc1O)c1ccc2c(c1)OCO2	n	n	n	n	n	n
O=C(CCSc1ccccc1)N1CCOCC1	n	n	n	n	n	n
CC(Sc1nnc(-c2ccco2)n1N)C(=O)NCC1CCCO1 (stereo unspecified)	n	n	n	n	n	n
SMILES	hcDAF12 agonist	hgDAF12 agonist	ssDAF12 agonist	DAX1 inh-1	SMARCA2 activ	DAX1 inh-2
c1ccc(COc2ccc(OCCn3cncn3)cc2)cc1	n	13	n	n	n	n
COc1ccc(-n2c(SCC(=O)N/N=C(/C)c3cccc(O)c3)nc3ccccc3c2=O)cc1	n	n	n	n	n	x
CC1=NN(c2ccccc2)C(=O)C1C(=O)C(=O)Nc1ccc(F)cc1 (stereo unspecified)	n	10.7	n	4.3	n	n
COC(=O)c1cccc(OC[C@@H](O)CN2CCC(C(O)(c3ccccc3)c3ccccc3)CC2)c1	n	n	n	n	n	x
CCOc1ccc(-n2c(SCC(=O)c3ccccc3Cl)nnc2-c2ccncc2)cc1	n	n	n	n	n	x
CC(C)CN(CC(C)C)C(=O)c1ccc2c(c1)NC(=O)C(C)(C)O2	n	n	n	n	n	x
COC(=O)c1c(-c2ccc(OC)cc2)sc2ccc(OC)cc12	n	n	1.6	n	n	n
